We go through four compounds from PubChem BioAssay.

Values joined by “and” are separate entries in the source; they are usually repeats but may differ in a detail not shown here. Identical values can stand only once. The source holds several records for some structures; these can differ, active in one and inactive in another. Active and inactive are the calls of the source.

The nature of assay [1]: small molecules captured by biotinylated probe aFSTL3 – biochemical, small-molecule microarray, fluorescence 635/667, stem cell growth factor project, primary screen (AID 1064).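 Note: measures binding of the biotinylated anti-FSTL3 antibody to printed compounds.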 Particulars: higher = more signal.
Assay [2] can be described thus: binders from COS7 lysate, DM2A8 probe, primary screen, torsin A project, cell lysate, small-molecule microarray, fluorescence 635/667 (AID 1065). Particulars: higher = more signal, COS7 lysate expressing mutant human TOR1A.
Assay [3] is described as follows: small molecules captured by biotinylated probe aFGF2 – biochemical, small-molecule microarray, fluorescence 635/667, stem cell growth factor project, primary screen (AID 1067).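 Note: measures binding of biotinylated aFGF2 protein to printed compounds on slides; z-score merges feature fluorescence and signal-to-noise across triplicate slides.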 The conditions noted are these: higher = more signal.
Assay [4] is described as follows: small molecules captured by biotinylated probe aFGF10 – biochemical, small-molecule microarray, fluorescence 635/667, stem cell growth factor project, primary screen (AID 1071).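 Note: score merges 667 nm spot intensity and signal to noise from triplicate slides.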 The conditions noted are these: higher = more signal.
Assay [5] addresses Neurogenic locus notch homolog protein 2 (Homo sapiens) (UniProt Q04721). As to the kind of experiment: small molecules binding Notch2 protein – biochemical, small-molecule microarray, 635 nm fluorescence, stem cell growth factors, primary screen (AID 1073). The conditions noted are these: higher = more signal.
In assay [6] the target is Pro-neuregulin-1, membrane-bound isoform (Homo sapiens) (UniProt Q02297). As to the kind of experiment: small molecules binding neuregulin-1 protein – biochemical, small-molecule microarray, fluorescence 635/667, psychiatric disease protein project, primary screen (AID 1075).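 Note: score combines 667 nm spot fluorescence with signal to noise.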 The conditions noted are these: NRG1 binding, 635 nm fluorescence, higher = more signal.
Chain of Pro-neuregulin-1, membrane-bound isoform (Homo sapiens) (Q02297 whole entry, looked up, the tested form may be a part, canonical isoform): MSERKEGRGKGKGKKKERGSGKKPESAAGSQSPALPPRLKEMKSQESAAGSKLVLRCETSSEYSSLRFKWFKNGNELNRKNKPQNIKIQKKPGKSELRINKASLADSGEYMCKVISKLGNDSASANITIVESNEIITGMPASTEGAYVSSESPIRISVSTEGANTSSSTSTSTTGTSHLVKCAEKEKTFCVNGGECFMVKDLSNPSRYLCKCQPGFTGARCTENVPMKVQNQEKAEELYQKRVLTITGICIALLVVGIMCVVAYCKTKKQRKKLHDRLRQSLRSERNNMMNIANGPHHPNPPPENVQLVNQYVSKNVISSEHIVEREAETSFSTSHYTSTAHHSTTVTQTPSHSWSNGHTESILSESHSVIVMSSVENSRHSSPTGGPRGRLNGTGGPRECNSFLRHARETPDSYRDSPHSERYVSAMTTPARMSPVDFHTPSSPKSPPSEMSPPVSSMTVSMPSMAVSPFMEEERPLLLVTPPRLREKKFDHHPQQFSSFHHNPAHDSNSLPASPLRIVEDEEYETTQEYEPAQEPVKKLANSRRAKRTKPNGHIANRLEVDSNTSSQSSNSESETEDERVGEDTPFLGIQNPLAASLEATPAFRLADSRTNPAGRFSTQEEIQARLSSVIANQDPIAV
Assay [7] relates to Neuregulin-1 EGF-like domain. As to the kind of experiment: small molecules binding NRG1 EGF domain – biochemical, small-molecule microarray, 635 nm fluorescence, primary screen (AID 1081).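 Note: binding of the protein to compounds printed on small-molecule microarray slides.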 The conditions noted are these: higher = more signal.
The nature of assay [8]: FRG1 expression reporter modulators in myotubes – cell-based, C2C12 myotubes, firefly/Renilla luciferase, luminescence, FRG1 inhibition for FSHD, primary screen (AID 1084). The conditions noted are these: FRG1 promoter luciferase, higher = more signal, called active from +8 up or from −8 down.
Assay [9] in a line: small molecules captured by biotinylated probe aFST – biochemical, small-molecule microarray, fluorescence 635/667, stem cell growth factor project, primary screen (AID 1086).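 Note: score merges 667 nm fluorescence with signal-to-noise of each printed compound spot.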 The conditions noted are these: higher = more signal.
A short description of assay [10]: binders of probe aHhip on microarray, primary screen, stem cell growth factor project, biochemical, small-molecule microarray, fluorescence 635/667 (AID 1087).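 Note: score merges spot fluorescence at 667nm with spot signal to noise ratio.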 Particulars: higher = more signal.
For assay [11], the system named is PRMT1 (protein arginine N-methyltransferase 1). In words: small molecules binding arginine methyltransferase PRMT1 – biochemical, small-molecule microarray, 635 nm fluorescence, primary screen (AID 1088).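 Note: binding of Prmt1 protein to compounds spotted on small-molecule microarray slides.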 The conditions noted are these: higher = more signal.
A short description of assay [12]: growth effects on S. cerevisiae YJM789 – YJM789 clinical isolate, OD600, 24 h, basal, primary screen (AID 1089).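 Note: growth of clinical yeast isolate S. cerevisiae YJM 789 seeded 1000 cells per well; test concentration not given here.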 Particulars: higher = more signal, called active from +8 up or from −8 down.
Assay [13] can be described thus: S. pombe growth modifiers, basal conditions – strain 972, OD600, 24 h, no modulator, primary screen (AID 1090).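 Note: basal condition with compound alone and no growth modifier present; test concentration not given here.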 The conditions noted are these: S. pombe 972 growth, higher = more signal, called active from +8 up or from −8 down.
Assay [14] in a line: budding yeast growth modifiers under rapamycin – strain BY4716, OD600, 96 h, primary screen (AID 1091). Note: test concentration not given here. The conditions noted are these: S. cerevisiae BY4716 + rapamycin, higher = more signal, called active from +8 up or from −8 down.
Assay [15] has as its target Torsin-1A-interacting protein 2 (Homo sapiens) (UniProt Q8NFQ8). In words: small molecules binding lysate-expressed LULL1 – cell lysate, human LULL1 lysate, 635/667 nm fluorescence, primary screen (AID 1092).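 Note: probe is lysate of COS7 cells overexpressing human LULL1; score merges per-feature 667 nm fluorescence with signal-to-noise.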 The conditions noted are these: small-molecule microarray, hLULL1 lysate binding, 635 nm fluorescence; higher = more signal.
The nature of assay [16]: optical density change of DRC41 E. coli – strain DRC41, OD650, 24 h, E. coli filamentation project, primary screen (AID 1093).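 Note: MC1000 strain lacking acrAB efflux and sulA so SOS filamentation is blocked; test concentration not given here.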 The conditions noted are these: E. coli DRC41 growth, higher = more signal, called active from +8 up or from −8 down.
The nature of assay [17]: probe aLefty2 binding to arrayed compounds – biochemical, biotinylated probe, 635/667 nm fluorescence, primary screen (AID 1094).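 Note: score merges spot fluorescence near 667 nm with spot signal-to-noise ratio.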 The conditions noted are these: small-molecule microarray, higher = more signal.
Assay [18] relates to Noggin (protein binding on small-molecule microarray). In words: small molecules binding Noggin protein – biochemical, 635/667 nm fluorescence, primary screen (AID 1095).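 Note: score merges 667 nm feature fluorescence with signal to noise over triplicate slides.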 Particulars: 635 nm fluorescence, higher = more signal.
Assay [19] has as its target Neurogenic locus notch homolog protein 3 (Homo sapiens) (UniProt Q9UM47). In words: small molecules binding NOTCH3 protein – biochemical, 635/667 nm fluorescence, primary screen (AID 1096). Particulars: small-molecule microarray, 635 nm fluorescence, higher = more signal.
Assay [20] can be described thus: probe aEGFR binding to arrayed compounds – biochemical, biotinylated probe, 635/667 nm fluorescence, primary screen (AID 1097).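 Note: probe is a biotinylated anti-EGFR antibody binding compounds printed on slides; score combines fluorescence near 667 nm and signal to noise of each spot.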 The conditions noted are these: small-molecule microarray, higher = more signal.

Chain of Neurogenic locus notch homolog protein 3 (Homo sapiens) (Q9UM47 whole entry, looked up): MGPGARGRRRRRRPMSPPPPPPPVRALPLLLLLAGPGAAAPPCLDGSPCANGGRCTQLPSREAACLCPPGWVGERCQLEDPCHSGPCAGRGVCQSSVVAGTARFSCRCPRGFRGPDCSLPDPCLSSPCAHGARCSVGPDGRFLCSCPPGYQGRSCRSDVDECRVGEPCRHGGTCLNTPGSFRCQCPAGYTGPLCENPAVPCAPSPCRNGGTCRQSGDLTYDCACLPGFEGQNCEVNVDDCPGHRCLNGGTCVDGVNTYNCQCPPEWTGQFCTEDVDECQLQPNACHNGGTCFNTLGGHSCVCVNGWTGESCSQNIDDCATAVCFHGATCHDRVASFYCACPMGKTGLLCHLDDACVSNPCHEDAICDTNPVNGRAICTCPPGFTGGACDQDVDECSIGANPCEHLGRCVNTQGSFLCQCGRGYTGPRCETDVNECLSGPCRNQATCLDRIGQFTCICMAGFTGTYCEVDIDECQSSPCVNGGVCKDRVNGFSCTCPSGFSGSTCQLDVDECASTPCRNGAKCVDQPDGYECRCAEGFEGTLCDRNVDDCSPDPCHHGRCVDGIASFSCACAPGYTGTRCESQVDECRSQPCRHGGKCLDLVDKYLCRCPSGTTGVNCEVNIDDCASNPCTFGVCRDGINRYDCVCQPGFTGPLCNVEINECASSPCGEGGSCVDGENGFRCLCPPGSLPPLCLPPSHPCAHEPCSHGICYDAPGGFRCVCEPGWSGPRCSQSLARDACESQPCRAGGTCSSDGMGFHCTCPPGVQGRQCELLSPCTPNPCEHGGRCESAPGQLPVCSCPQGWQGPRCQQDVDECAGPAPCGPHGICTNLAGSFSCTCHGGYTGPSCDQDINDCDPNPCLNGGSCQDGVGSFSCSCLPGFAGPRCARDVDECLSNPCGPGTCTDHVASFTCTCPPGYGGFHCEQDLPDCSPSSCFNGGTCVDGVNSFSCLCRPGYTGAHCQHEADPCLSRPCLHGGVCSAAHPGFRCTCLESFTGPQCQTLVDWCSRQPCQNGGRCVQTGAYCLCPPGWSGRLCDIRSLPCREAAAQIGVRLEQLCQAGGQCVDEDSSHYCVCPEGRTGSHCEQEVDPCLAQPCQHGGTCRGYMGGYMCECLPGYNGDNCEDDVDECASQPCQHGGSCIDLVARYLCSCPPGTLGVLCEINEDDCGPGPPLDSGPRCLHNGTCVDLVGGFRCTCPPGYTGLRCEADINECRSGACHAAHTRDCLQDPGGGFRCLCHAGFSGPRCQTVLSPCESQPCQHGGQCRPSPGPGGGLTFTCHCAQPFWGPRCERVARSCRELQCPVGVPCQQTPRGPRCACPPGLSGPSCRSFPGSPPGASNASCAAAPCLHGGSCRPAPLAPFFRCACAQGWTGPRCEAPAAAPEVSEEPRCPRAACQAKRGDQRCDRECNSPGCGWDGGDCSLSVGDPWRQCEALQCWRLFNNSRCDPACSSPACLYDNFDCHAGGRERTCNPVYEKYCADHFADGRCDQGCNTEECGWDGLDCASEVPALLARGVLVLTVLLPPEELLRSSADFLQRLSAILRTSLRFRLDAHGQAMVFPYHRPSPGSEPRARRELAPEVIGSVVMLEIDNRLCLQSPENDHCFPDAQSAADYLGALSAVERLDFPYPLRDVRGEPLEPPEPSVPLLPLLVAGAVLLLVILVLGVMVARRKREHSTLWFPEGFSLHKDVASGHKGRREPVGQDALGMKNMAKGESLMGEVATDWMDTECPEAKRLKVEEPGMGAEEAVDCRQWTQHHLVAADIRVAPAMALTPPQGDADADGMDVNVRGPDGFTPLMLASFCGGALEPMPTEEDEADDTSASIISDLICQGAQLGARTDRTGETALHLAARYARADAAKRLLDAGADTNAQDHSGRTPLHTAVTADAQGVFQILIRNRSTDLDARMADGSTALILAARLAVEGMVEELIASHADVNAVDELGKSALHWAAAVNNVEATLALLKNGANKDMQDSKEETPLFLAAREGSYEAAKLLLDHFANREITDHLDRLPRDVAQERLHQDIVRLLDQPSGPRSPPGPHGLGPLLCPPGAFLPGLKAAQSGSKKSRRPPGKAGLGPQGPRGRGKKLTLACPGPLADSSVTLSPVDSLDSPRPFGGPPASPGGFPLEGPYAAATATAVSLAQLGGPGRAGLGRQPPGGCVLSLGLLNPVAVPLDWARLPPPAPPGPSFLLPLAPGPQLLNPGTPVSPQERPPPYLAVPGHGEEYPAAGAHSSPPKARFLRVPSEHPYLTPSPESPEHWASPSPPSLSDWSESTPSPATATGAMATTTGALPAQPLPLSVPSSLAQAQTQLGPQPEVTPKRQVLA
Chain of Torsin-1A-interacting protein 2 (Homo sapiens) (Q8NFQ8 whole entry, looked up): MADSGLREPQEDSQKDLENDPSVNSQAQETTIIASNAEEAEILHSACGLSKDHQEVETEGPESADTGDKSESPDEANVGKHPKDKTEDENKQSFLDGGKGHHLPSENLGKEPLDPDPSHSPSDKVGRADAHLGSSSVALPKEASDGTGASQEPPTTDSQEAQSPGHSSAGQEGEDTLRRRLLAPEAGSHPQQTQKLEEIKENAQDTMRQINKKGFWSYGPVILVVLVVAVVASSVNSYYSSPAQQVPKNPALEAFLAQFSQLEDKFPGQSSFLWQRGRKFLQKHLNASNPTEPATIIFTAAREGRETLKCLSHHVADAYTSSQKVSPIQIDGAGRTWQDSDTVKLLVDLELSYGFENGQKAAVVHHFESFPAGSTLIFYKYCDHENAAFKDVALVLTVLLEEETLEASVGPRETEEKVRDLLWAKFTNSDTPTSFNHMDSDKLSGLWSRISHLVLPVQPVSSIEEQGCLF

With `C#CCN1C(/C=C/c2ccccc2)C(=O)OC[C@H]1c1ccccc1` (stereo not given in full), the composite z-score was -0.256 and -0.303 in assay [1]; 0.184 and 0.348 in assay [2]; -0.0569 and -0.1 in [3]; 0.301 and 0.398 in assay [4]; 0.346 and -0.0877 in assay [5]; -0.0907 and 0.365 in assay [6]. The composite z-score is 0.165 and 0.833 in assay [7]; -0.151 and 0.465 in assay [9]; 0.0401 and -0.276 in assay [10]; -0.0815 and 0.365 in [11]; 0.447 and 2.09 in [15]; -0.0766 and -0.215 in assay [17]. For the same compound, the composite z-score is 0.899 and 0.231 in assay [18]; 0.719 and 0.768 in assay [19]; -0.0304 and -0.0311 in [20]. Also, the z-score was -1.03 (inactive) and -0.536 (inactive) in [8]; -3.12 (inactive) and -0.539 (inactive) in [12]; -7.61 (inactive) and -3.7 (inactive) in assay [13]; -3.5 (inactive) and -1.57 (inactive) in [14]; 1.07 (inactive) and 0.53 (inactive) in assay [16].

As to `C=CCN(CCCC)C(=O)C1N(C(C)(C)CO)C(=O)C2C(C(=O)O)C3C=CC21O3` (stereo not given), the composite z-score is 0.501 and 0.858 in assay [1]; -0.796 and -1.83 in assay [2]; -0.249 and -0.252 in assay [3]; -1.94 and -1.01 in assay [4]; -1.33 and -1.67 in [5]; 1.06 and -1.21 in assay [6]. In addition, the composite z-score is 0.111 and -0.645 in assay [7]; -1.12 and -0.587 in assay [9]; -0.204 and -0.0645 in assay [10]; -0.278 and -1.01 in assay [11]; -0.523 and -0.805 in assay [15]; -0.223 and -0.124 in assay [17]. Further, the composite z-score in assay [18] was -2.07 and -1.17; in [19] it was -0.732 and -0.74; in assay [20], -0.23 and -0.336. Moreover, the z-score was 1.4 (inactive) and 0.963 (inactive) in [8]; -0.412 (inactive) and 0.0394 (inactive) in assay [12]; 0.0945 (inactive) and 0.0925 (inactive) in assay [13]; -0.626 (inactive) and -0.302 (inactive) in assay [14]; -0.21 (inactive) and -0.367 (inactive) in [16].

`CC(C)[Si]1(C(C)C)OCc2cc(CCCc3cc4c(c(CCc5ccccc5)n3)[Si](C(C)C)(C(C)C)OC4)nc(CCc3ccccc3)c21`: the composite z-score in assay [1] is -0.0088 and -0.516; in assay [2], 0.0696 and 0.445; in [3], -0.105 and -0.12; in [4] it was -0.841 and 0.402; in assay [5] it was -0.0702 and 0.469; in assay [6], -0.429 and -0.0826. Also, the composite z-score in [7] is -0.688 and 0.277; in [9], -0.0006 and 0.0171; in [10], 0.141 and 0.065; in assay [11], 0.393 and 0.722; in assay [15], 0.227 and 0.364; in assay [17], -0.128 and -0.0479. For the same compound, the composite z-score is -0.0022 and 0.42 in [18]; -0.604 and 0.721 in assay [19]; -0.157 and -0.0594 in assay [20]. In addition, the z-score in [8] is -0.712 (inactive) and 0.124 (inactive); in assay [12], 0.873 (inactive) and 0.702 (inactive); in assay [13], -19.7 (active) and 0.733 (inactive); in assay [14] it was -1.25 (inactive) and 0.323 (inactive); in assay [16] it was 2.13 (inactive) and -1.16 (inactive).

As for `CCC[C@@H]1C[C@@]1(CCC)[C@@H](NC(=O)c1ccc(-c2ccccc2)cc1)c1cccc(Cl)c1`, the composite z-score in assay [1] is 2.36 and 0.236; in assay [2], 0.995 and -0.712; in [3], 0.736 and -0.171; in assay [4], -0.636 and 0.226; in assay [5] it was -1.01 and 1.53; in assay [6], -0.612 and 1.2. The composite z-score is -0.62 and 1.11 in assay [7]; 1.96 and 0.48 in assay [9]; 2.73 and 0.663 in [10]; -0.13 and -0.434 in assay [11]; 0.678 and 3.32 in assay [15]; 1.07 and 0.266 in assay [17]. Moreover, the composite z-score in assay [18] was 0.191 and -0.508; in assay [19], -0.585 and 0.419; in assay [20], 0.78 and -0.0975. Moreover, the z-score in [8] was -1 (inactive) and 0.245 (inactive); in assay [12] it was -0.173 (inactive) and 0.948 (inactive); in [13] it was -12.7 (active) and 1.75 (inactive); in assay [14], -0.86 (inactive) and 1.18 (inactive); in [16], -1.33 (inactive) and -0.003 (inactive).
